In PubChem BioAssay (EPA / NIEHS):
The source made the active and inactive calls. The calls were made as follows: active = hit-call score of the fitted dose curve at least 0.9, where 1 is the maximum; inactive = score below 0.9.

Assays:
[1] = BSK_hDFCGF_SRB: Viability Assessment in the BioMAP Diversity Plus: hDFCGF Assay (AID 2283061); conditions: primary human foreskin fibroblasts;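 also: cells exposed to compound for 24 h before the read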
Outline: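 Primary human foreskin fibroblasts; 24 h post-dose; fixed 10% TCA, stained 0.1% SRB, A560 read; total protein as overt cytotoxicity measure; curves fit bidirectionally vs DMSO control.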

[2] = read-out: TIMP metallopeptidase inhibitor 1 (TIMP1), TIMP1 (gene 7076); assay: BSK_hDFCGF_TIMP1: BioMAP Diversity Plus: hDFCGF Assay for TIMP metallopeptidase inhibitor 1 (TIMP1) Biomarker Activity (AID 2283062); conditions: primary human foreskin fibroblasts; actives raise or lower the signal
Outline: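 ELISA readout of TIMP-1 from human dermal foreskin fibroblast cultures 24 h post-dosing. Curves were fitted in both directions against DMSO baseline, with SRB total-protein staining in parallel cultures as a cytotoxicity check.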

[3] = read-out: Monokine induced gamma interferon (MIG), CXCL9 (gene 4283); assay: BSK_hDFCGF_MIG: BioMAP Diversity Plus: hDFCGF Assay for Monokine induced gamma interferon (MIG) Biomarker Activity (AID 2283063); conditions: primary human foreskin fibroblasts; actives raise or lower the signal
Outline: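 Fibroblasts (human foreskin, primary) dosed, 24 h, MIG by ELISA; fit bidirectional vs DMSO.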

[4] = read-out: Matrix Metallopeptidase 1 (MMP1), MMP1 (gene 4312); assay: BSK_hDFCGF_MMP1: BioMAP Diversity Plus: hDFCGF Assay for Matrix Metallopeptidase 1 (MMP1) Biomarker Activity (AID 2283064); conditions: primary human foreskin fibroblasts; actives raise or lower the signal
Outline: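 hDFCGF primary fibroblasts (human foreskin); chemical added; 24 h; MMP1 by ELISA; bidirectional fit vs DMSO.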

[5] = read-out: Vascular cell adhesion molecule 1 (VCAM1), VCAM1 (gene 7412); assay: BSK_hDFCGF_VCAM1: BioMAP Diversity Plus: hDFCGF Assay for Vascular cell adhesion molecule 1 (VCAM1) Biomarker Activity (AID 2283065); conditions: primary human foreskin fibroblasts; actives raise or lower the signal;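 as to AC50: VCAM-1 protein level quantified by ELISA after 24 h chemical exposure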
Outline: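 ELISA read-out of VCAM-1 on human skin fibroblasts, 24 h post-dose; gain or loss of signal fitted bidirectionally against DMSO baseline.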

[6] = read-out: Plasminogen activator inhibitor-1 (PAI1), SERPINE1 (gene 5054); assay: BSK_hDFCGF_PAI1: BioMAP Diversity Plus: hDFCGF Assay for Plasminogen activator inhibitor-1 (PAI1) Biomarker Activity (AID 2283066); conditions: primary human foreskin fibroblasts; actives raise or lower the signal
Outline: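 Human foreskin fibroblasts in the hDFCGF system were dosed with compound for 24 h; PAI-1 was quantified by ELISA. Bidirectional curve fitting used DMSO as negative control and baseline.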

[7] = read-out: Intercellular Adhesion Molecule 1 (ICAM1), ICAM1 (gene 3383); assay: BSK_KF3CT_ICAM1: BioMAP Diversity Plus: KF3CT Assay for Intercellular Adhesion Molecule 1 (ICAM1) Biomarker Activity (AID 2283067); conditions: primary human keratinocytes with fibroblasts; actives raise or lower the signal
Outline: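 ELISA readout of ICAM-1; KF3CT human skin co-culture (keratinocytes + foreskin fibroblasts), 24 h post-dose; gain/loss fit vs DMSO baseline.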

[8] = read-out: Interferon-gamma inducible Protein 10 (IP10), CXCL10 (gene 3627); assay: BSK_KF3CT_IP10: BioMAP Diversity Plus: KF3CT Assay for Interferon-gamma inducible Protein 10 (IP10) Biomarker Activity (AID 2283068); conditions: primary human keratinocytes with fibroblasts; actives raise or lower the signal
Outline: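 In a primary skin co-culture of keratinocytes and fibroblasts, IP-10 is quantified by ELISA at 24 h after dosing. SRB staining of parallel wells monitors overt toxicity. Curves are fitted both directions against DMSO.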

[9] = BSK_KF3CT_SRB: Viability Assessment in the BioMAP Diversity Plus: KF3CT Assay (AID 2283069); conditions: primary human keratinocytes with fibroblasts;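 also: total protein by sulforhodamine B staining as a cytotoxicity measure; read 24 h after compound addition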
Outline: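 Keratinocytes co-cultured with foreskin fibroblasts (human primary); chemical added, 24 h; fix 10% TCA, stain 0.1% SRB, A560. Bidirectional fit vs DMSO.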

[10] = read-out: Interleukin-1 alpha (IL1a), IL1A (gene 3552); assay: BSK_KF3CT_IL1a: BioMAP Diversity Plus: KF3CT Assay for Interleukin-1 alpha (IL1a) Biomarker Activity (AID 2283070); conditions: primary human keratinocytes with fibroblasts; actives raise or lower the signal
Outline: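 Chemicals were dosed onto co-cultured human keratinocytes and foreskin fibroblasts, IL-1a was quantified by ELISA at 24 h, and activity was fitted in both directions relative to DMSO controls.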

[11] = read-out: TIMP metallopeptidase inhibitor 2 (TIMP2), TIMP2 (gene 7077); assay: BSK_KF3CT_TIMP2: BioMAP Diversity Plus: KF3CT Assay for TIMP metallopeptidase inhibitor 2 (TIMP2) Biomarker Activity (AID 2283071); conditions: primary human keratinocytes with fibroblasts; actives raise or lower the signal
Outline: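 Human primary keratinocyte/foreskin fibroblast co-culture dosed with chemical and sampled at 24 h. TIMP-2 levels quantified by ELISA; bidirectional fitting against DMSO negative control as baseline.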

[12] = read-out: C-C motif chemokine 2 (Homo sapiens) (UniProt P13500); assay: BSK_KF3CT_MCP1: BioMAP Diversity Plus: KF3CT Assay for Monocyte Chemoattractant Protein 1 (MCP1/CCL2) Biomarker Activity (AID 2283073); conditions: primary human keratinocytes with fibroblasts; actives raise or lower the signal
Outline: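 KF3CT skin co-culture (keratinocytes/foreskin fibroblasts), 24 h post-dose; MCP-1 by ELISA; gain/loss of signal fit bidirectionally vs DMSO baseline.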

[13] = read-out: Matrix Metallopeptidase 9 (MMP9), MMP9 (gene 4318); assay: BSK_KF3CT_MMP9: BioMAP Diversity Plus: KF3CT Assay for Matrix Metallopeptidase 9 (MMP9) Biomarker Activity (AID 2283074); conditions: primary human keratinocytes with fibroblasts; actives raise or lower the signal;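 as to AC50: MMP9 protein level quantified by ELISA in the co-culture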
Outline: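 Human keratinocyte/foreskin fibroblast co-culture; compound added; 24 h; MMP-9 by ELISA; bidirectional fit vs DMSO baseline.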

[14] = read-out: urokinase plasminogen activator (uPA), PLAU (gene 5328); assay: BSK_KF3CT_uPA: BioMAP Diversity Plus: KF3CT Assay for urokinase plasminogen activator (uPA) Biomarker Activity (AID 2283075); conditions: primary human keratinocytes with fibroblasts; actives raise or lower the signal
Outline: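 ELISA readout of uPA, analyzed for signal gain or loss relative to DMSO, from a human primary keratinocyte–foreskin fibroblast co-culture measured 24 h after chemical treatment.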

[15] = read-out: CD40, CD40 (gene 958); assay: BSK_LPS_CD40: BioMAP Diversity Plus: LPS Assay for CD40 Biomarker Activity (AID 2283076); conditions: primary human HUVEC with PBMC; actives raise or lower the signal
Outline: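 ELISA readout of CD40 in HUVEC/PBMC co-culture (BSK_LPS system), 24 h post-dosing; bidirectional curve fit, DMSO baseline; parallel SRB total-protein staining for cytotoxicity.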

[16] = read-out: Interleukin-8 (IL8), CXCL8 (gene 3576); assay: BSK_LPS_IL8: BioMAP Diversity Plus: LPS Assay for Interleukin-8 (IL8) Biomarker Activity (AID 2283078); conditions: primary human HUVEC with PBMC; actives raise or lower the signal
Outline: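 HUVEC + PBMC co-culture, LPS-activated; test chemicals dosed, IL-8 read by ELISA at 24 h. Bidirectional curve fit vs DMSO baseline (gain or loss of signal).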

[17] = BSK_LPS_SRB: Viability Assessment in the BioMAP Diversity Plus: LPS Assay (AID 2283079); conditions: primary human HUVEC with PBMC;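 also: total protein by sulforhodamine B absorbance as a cytotoxicity measure; measured one day after compound addition; fitted in both directions against DMSO so loss or gain of signal counts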
Outline: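 HUVEC + PBMC co-culture, LPS-stimulated; compound 24 h. 10% TCA fix, 0.1% SRB stain, A560. Bidirectional fit vs DMSO.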

[18] = read-out: Macrophage colony-stimulating factor (MCSF), CSF1 (gene 1435); assay: BSK_hDFCGF_MCSF: BioMAP Diversity Plus: hDFCGF Assay for Macrophage colony-stimulating factor (MCSF) Biomarker Activity (AID 2283060); conditions: primary human foreskin fibroblasts; actives raise or lower the signal
Outline: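 ELISA read-out of M-CSF in human dermal foreskin fibroblast cultures, 24 h after chemical dosing; gain or loss of signal fitted bidirectionally relative to DMSO baseline.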

[19] = read-out: E-selectin (Homo sapiens) (UniProt P16581); assay: BSK_LPS_Eselectin: BioMAP Diversity Plus: LPS Assay for Eselectin Biomarker Activity (AID 2283077); conditions: primary human HUVEC with PBMC; actives raise or lower the signal
Outline: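 ELISA readout of E-selectin, 24 h post-dose, HUVEC + PBMC co-culture (LPS system). Gain or loss of signal vs DMSO baseline, bidirectional fit.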

[20] = read-out: Transforming growth factor beta 1 (TGFb1), TGFB1 (gene 7040); assay: BSK_KF3CT_TGFb1: BioMAP Diversity Plus: KF3CT Assay for Transforming growth factor beta 1 (TGFb1) Biomarker Activity (AID 2283072); conditions: primary human keratinocytes with fibroblasts; actives raise or lower the signal
Outline: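 Human keratinocyte plus foreskin fibroblast primary co-culture, dosed with chemical for 24 h. TGF-b1 quantified by ELISA. Activity fitted bidirectionally against DMSO negative control as baseline.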

Measured: AC50

Sequence of E-selectin (Homo sapiens) (P16581 whole entry, looked up): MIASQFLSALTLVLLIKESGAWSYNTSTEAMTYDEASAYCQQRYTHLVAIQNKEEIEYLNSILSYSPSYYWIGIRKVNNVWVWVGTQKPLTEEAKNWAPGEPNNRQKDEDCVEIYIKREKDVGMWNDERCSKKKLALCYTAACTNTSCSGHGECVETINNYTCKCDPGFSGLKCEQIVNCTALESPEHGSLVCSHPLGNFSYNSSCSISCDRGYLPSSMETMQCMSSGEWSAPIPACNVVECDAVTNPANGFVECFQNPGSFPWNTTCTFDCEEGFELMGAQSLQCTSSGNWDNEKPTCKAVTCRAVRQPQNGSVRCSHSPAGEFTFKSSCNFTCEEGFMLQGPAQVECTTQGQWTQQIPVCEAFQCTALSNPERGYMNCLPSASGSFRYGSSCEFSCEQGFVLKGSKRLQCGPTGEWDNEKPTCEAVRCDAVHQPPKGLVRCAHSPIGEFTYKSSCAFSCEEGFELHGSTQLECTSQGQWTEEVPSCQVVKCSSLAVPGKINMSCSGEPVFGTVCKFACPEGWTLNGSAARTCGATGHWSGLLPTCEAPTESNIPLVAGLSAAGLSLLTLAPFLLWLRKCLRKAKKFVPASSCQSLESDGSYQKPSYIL

Clc1nc(Cl)nc(Nc2ccccc2Cl)n1
active: [1] 31.7 µM | [3] 29.1 µM | [5] 36.1 µM | [6] 27.2 µM
inactive: [2] | [4] | [7] | [8] | [9] | [10] | [11] | [12] | [13] | [14] | [15] | [16] | [17]

Cc1ccc(N=CN(C)C=Nc2ccc(C)cc2C)c(C)c1
active: [18] 15.2 µM | [1] 28.4 µM | [2] 31 µM | [3] 29.7 µM | [4] 33.2 µM | [5] 15.8 µM | [6] 29.7 µM | [8] 32.7 µM | [9] 28.6 µM | [11] 26.2 µM | [13] 31.3 µM | [14] 26.9 µM | [15] 29.5 µM | [16] 33.6 µM
inactive: [7] | [10] | [12]

CC1(C)CON(Cc2ccccc2Cl)C1=O
active: [4] 20 µM
inactive: [18] | [1] | [3] | [5] | [6] | [7] | [8] | [9] | [10] | [11] | [12] | [13] | [14] | [15] | [19] | [16]

O=C1C2CC=CCC2C(=O)N1SC(Cl)(Cl)Cl (stereo not given)
inactive: [2]
active: [18] 6.29 µM | [1] 6.26 µM | [3] 7.37 µM | [4] 10.7 µM | [5] 5.37 µM | [6] 7.58 µM | [7] 9.86 µM | [8] 10.3 µM | [9] 5.79 µM | [11] 11.2 µM | [12] 11.8 µM | [13] 8.54 µM | [15] 22.3 µM | [19] 29.5 µM | [16] 25.2 µM

N#Cc1c(Cl)cccc1Cl
inactive: [18] | [1] | [2] | [3] | [4] | [5] | [6] | [7] | [8] | [9] | [10] | [11] | [12] | [13] | [14] | [15] | [16] | [17]

COc1cc(Cl)c(OC)cc1Cl
inactive: [18] | [1] | [2] | [3] | [4] | [5] | [6] | [7] | [8] | [9] | [10] | [11] | [12] | [13] | [14] | [15] | [16] | [17]

CCN(CC)C(=O)C(C)Oc1cccc2ccccc12 (stereo not given)
inactive: [18] | [1] | [2] | [3] | [4] | [6] | [7] | [8] | [9] | [10] | [11] | [20] | [12] | [13] | [14] | [15] | [16]

CCOc1cc(C(C)(C)C)ccc1C1COC(c2c(F)cccc2F)=N1 (stereo not given)
active: [18] 14.5 µM | [1] 19.7 µM | [2] 13.8 µM | [3] 29.4 µM | [4] 14.3 µM | [5] 15.3 µM | [6] 12.3 µM | [7] 31.3 µM | [8] 17.3 µM | [9] 8.44 µM | [10] 11.2 µM | [11] 15.1 µM | [12] 20 µM | [13] 14.8 µM | [14] 27.1 µM | [15] 29.2 µM | [16] 26 µM

COC(=O)NC(=S)Nc1ccccc1NC(=S)NC(=O)OC
inactive: [18] | [1] | [2] | [3] | [5] | [6] | [7] | [8] | [9] | [10] | [11] | [12] | [13] | [14] | [15] | [19] | [16] | [17]
active: [4] 3.97 µM

CCCCC(C#N)(Cn1cncn1)c1ccc(Cl)cc1 (stereo not given)
active: [6] 7.4 µM | [8] 0.148 µM
inactive: [18] | [1] | [2] | [3] | [4] | [5] | [7] | [9] | [10] | [11] | [12] | [13] | [14] | [15] | [16]

COc1cc(OC)nc(NC(=O)NS(=O)(=O)c2ncccc2OCC(F)(F)F)n1
inactive: [18] | [1] | [2] | [3] | [4] | [5] | [6] | [7] | [8] | [9] | [10] | [11] | [12] | [13] | [14] | [15] | [19] | [16]

CCSC(=O)N1CCCCCC1
inactive: [18] | [1] | [2] | [3] | [4] | [5] | [6] | [7] | [8] | [9] | [10] | [11] | [12] | [13] | [14] | [15] | [16] | [17]

CCCC(=NOCC)C1=C(O)CC(CC(C)SCC)CC1=O (stereo not given)
inactive: [18] | [1] | [2] | [3] | [4] | [5] | [6] | [7] | [8] | [9] | [10] | [11] | [12] | [13] | [14] | [15] | [16]

Cc1nc(N(C)C)nc(OC(=O)N(C)C)c1C
inactive: [18] | [2] | [3] | [4] | [5] | [6] | [7] | [8] | [9] | [10] | [11] | [12] | [13] | [14] | [15] | [19] | [16] | [17]
active: [1] 29.8 µM
